Sampled rows, rich in hits. Any-hit rate of the full collection: about 2.2%.
LGR2 inh = inhibitors of bursicon-induced Drosophila LGR2 receptor cAMP signaling; 380,000 tested, 0.35% active; HEK293 LGR2, CRE-luciferase, bursicon-stimulated, 4 h; inhibition, % at 9.99 µM;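 active means drop in luminescence signal, shown as inhibition above about 50% in the replicate tests, limit read from the data, passing the limit was not always enough; inconclusive means probably only some replicates passing the limit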;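 further: agonist challenge used bursicon conditioned medium at about half maximal strength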
EWS-Fli block = EWS/Fli transcriptional activity inhibition. 350,000 tested, 0.67% active. inhibition, % at 12.6 µM. AID 651661. A673 NR0B1-luciferase reporter, viability-normalised;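 active means mean inhibition of at least 50% after viability correction, with every replicate also passing that limit; inconclusive means mean reaches 50% but only one of two replicates passes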;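 further: firefly luciferase signal divided by Alamar Blue viability fluorescence both relative to DMSO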
PAX8 inh HTS = lowers PAX8-driven luciferase in RMG-I cells. RMG-I TPO-luciferase reporter, SteadyGlo, 24 h. AID 652154. inhibition, % at 12.6 µM. 360,000 tested, 1.2% active;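 active means mean replicate inhibition at least 60% with every replicate also reaching 60%; inconclusive means only one of the two criteria is met; inactive means mean below 60% and not all replicates reaching 60%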;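 further: luciferase light reporting Pax8 driven TPO promoter activity; plate controls were median of neutral control wells for no effect and mitoxantrone controls for full effect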
LMP1 NFkB inh = Epstein-Barr LMP1 NF-kappaB reporter inhibition; inhibition, % at 12.5 µM; LMP1-induced NF-kappaB luciferase reporter cells, luminescence; 350,000 tested, 0.69% active; in the data active means inhibition above about 41%; inconclusive means no clear call, values can overlap the other calls;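 further: 0% = neutral control wells and 100% = reference inhibitor control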
PGC1a acetyl inh = modulators of PGC1a acetylation. 350,000 tested, 0.17% active. inhibition, % at 15.6 µM. U2OS PGC1a acetylation, AlphaScreen anti-acetyl-lysine; with virally co-expressed GCN5 acetyltransferase;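 active means every replicate shows inhibition of at least 40%; inconclusive means mean inhibition at least 40% but some replicate below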;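 further: 0% = neutral control wells and 100% = positive control wells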
MITF TRPM1 inh = inhibitors of MITF-driven TRPM1 promoter in melanoma cells; inhibition, % at 12.5 µM; AID 488899; SK-MEL-5 TRPM1 promoter luciferase, 24 h; 330,000 tested, 0.83% active;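 active means mean inhibition across replicates of 60% or more, whatever share of single replicates reaches that level; inconclusive means some that reach 60%, reason not given; inactive means mean inhibition across replicates below 60%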
Active calls of the source: *; u = inconclusive; x = not tested or not shown.

SMILES	LGR2 inh	EWS-Fli block	PAX8 inh HTS	LMP1 NFkB inh	PGC1a acetyl inh	MITF TRPM1 inh
O=C(C[C@H]1C=C[C@H](NC(=O)C2CCOCC2)[C@@H](CO)O1)Nc1ccc(-c2ccccc2)cc1	7.0	-2.6	7.5	x	-2.6	x
CC(C)c1onc(C(=O)N2CCN(C(c3ccccc3)c3ccccc3)CC2)c1[N+](=O)[O-]	5.3	64.3*	83.8*	-6.4	-13.5	0.1
COc1cc(OC)cc(-c2c(C#Cc3ccsc3)c3cc(-c4cc(OC)c(OC)c(OC)c4)ccc3n2C)c1	48.3	5.5	16.4	89.2*	-0.8	5.5
COCC#Cc1cnc2c(c1)C(=O)N([C@@H](C)CO)C[C@H](C)[C@H](CN(C)Cc1ccc(F)cc1)O2	7.1	-10.6	x	x	3.8	x
C[C@@H]1CN([C@H](C)CO)S(=O)(=O)c2ccc(C#CCN(C)C)cc2O[C@@H]1CN(C)C(=O)C1CC1	12.0	-17.7	x	x	-7.1	x
CCOc1ccc2c(c1)C(C)=CC(C)(C)N2S(=O)(=O)c1ccc(F)cc1	7.4	61.6*	43.5	0.4	8.8	27.6
Cc1ccc(N(C)C)cc1	15.8	-11.1	x	x	x	x
O=C1C(Cl)=C(NCc2cccnc2)C(=O)c2ccccc21	5.2	58.5*	-14.6	-8.2	x	97.7*
COCCNC(=O)C/C(C)=N/NC(=O)C(=O)NC1CCCCC1	-6.9	6.6	100.8*	-1.6	1.7	0.1
C[C@H]1CCCCO[C@H](CN(C)CC2CCCCC2)[C@@H](C)CN([C@@H](C)CO)C(=O)c2cc(NC(=O)Nc3ccc(F)cc3)ccc2O1	13.0	49.3	68.3*	x	-15.3	x
COc1cccc(-c2ccc3c(c2)[C@@H]2[C@@H](CCN2S(=O)(=O)c2ccccc2F)[C@H](CO)N3)c1	-3.0	-23.2	7.2	x	0.5	x
CCSc1ccc(-c2cc(NC=O)c3ncc(-c4cccc(C(=O)NCCN(C)C)c4)n3c2)cc1	-16.8	u	99.3*	x	x	x
COc1ccc(NC(=O)Nc2ccc3c(c2)CC(=O)N([C@H](C)CO)C[C@@H](C)[C@@H](CN(C)S(=O)(=O)c2ccc(OC)cc2)O3)cc1	-2.2	9.1	3.4	x	-3.3	x
COC(=O)N/N=C/c1cccs1	9.6	2.8	-14.4	-1.9	x	-7.8
COc1cc(OC)c(-c2nc3ccccc3s2)cc1OC	-29.6	-21.2	4.7	7.9	x	0.1
Cc1ccc(-c2cc(C(=O)N(C)Cc3cnn(C)c3C)c3cc(Br)ccc3n2)cc1	71.3*	-14.6	41.5	-6.6	x	0.9
O=C(CCl)N1c2ccccc2SCC1c1ccccc1 (centres undefined)	6.2	61.4*	14.1	9.4	x	79.3*
CCN1C(=O)[C@@H]2[C@@H](c3ccc(-c4ccc(Cl)c(Cl)c4)cc3)N3CCC[C@@]3(C(=O)OC)[C@@H]2C1=O	4.3	18.5	12.8	74.7*	6.8	20.2
O=C(/C=C/c1cccnc1)c1ccccc1O	2.9	15.9	13.1	7.0	x	0.3
CCCN1C[C@@H](C)[C@@H](OC)CN(C)C(=O)c2cc(NC(=O)c3ccc(F)cc3)ccc2OC[C@@H]1C	13.6	4.6	x	x	-2.2	x
O=C(NCC[C@@H]1CC[C@H](NC(=O)C2CCC2)[C@H](CO)O1)c1ccc(F)cc1	1.2	-1.6	5.9	x	5.6	x
COC(=O)C1=C(C)N(Cc2cccc(C(F)(F)F)c2)C(=NCC2CC2)NC1c1cccc(Cl)c1 (centres undefined)	x	22.2	44.4	x	x	x
C[C@H](CO)N1C[C@H](C)[C@H](CN(C)S(=O)(=O)c2cccc(C#N)c2)OCc2ccccc2-c2c(n(C)c3ccccc23)C1=O	13.8	6.3	52.3	x	7.7	x
CC(=O)NC(c1cccs1)c1cc(F)c2cccnc2c1O (centres undefined)	13.6	13.0	29.8	53.2*	x	43.8
Cc1ccc(S(=O)(=O)N[C@@H]2CC[C@@H](CC(=O)NCc3ccc(Cl)c(Cl)c3)O[C@@H]2CO)cc1	13.4	-3.1	10.4	x	2.2	x
SMILES	LGR2 inh	EWS-Fli block	PAX8 inh HTS	LMP1 NFkB inh	PGC1a acetyl inh	MITF TRPM1 inh
O=C(N[C@@H]1CC[C@H](CCNS(=O)(=O)Cc2ccccc2)O[C@@H]1CO)c1cnccn1	8.9	-1.9	-4.6	x	-7.7	x
COC(=O)C1=C(C)N(Cc2cccc(C(F)(F)F)c2)C(=NCc2cc(OC)c(OC)c(OC)c2)NC1c1cccc(C(F)(F)F)c1 (centres undefined)	-4.0	44.7	85.3*	x	x	x
C[C@@H]1CCCCO[C@@H](CN(C)C(=O)Cc2ccccc2)[C@@H](C)CN([C@@H](C)CO)C(=O)c2cc(NC(=O)Nc3ccc(C(F)(F)F)cc3)ccc2O1	-8.3	-4.0	79.1*	x	x	x
Cc1ccc(NC(=O)C2CCN(S(=O)(=O)c3ccc4c(c3)NC(=O)C(C)S4)CC2)cc1Cl (centres undefined)	28.5	x	43.3	40.3*	x	19.4
Cc1ccc(S(=O)(=O)Nc2cccc3c2O[C@@H](CN(C)C(=O)Nc2c(C)noc2C)[C@@H](C)CN([C@H](C)CO)C3=O)cc1	0.1	-14.8	9.9	x	-0.3	x
CSc1nc2ccc(NC(=O)C3=NNC(=O)CC3)cc2s1	-39.1	-0.7	-1.5	-27.3	5.1	x
C[C@H](CO)N1C[C@H](C)[C@@H](CN(C)Cc2ccccc2)OCCCC[C@H](C)Oc2ccc(NC(=O)Nc3ccc4c(c3)OCO4)cc2C1=O	7.6	63.7*	-15.3	x	-0.1	x
Brc1ccc(N=Nc2ccc3ccccc3n2)cc1	95.3*	77.4*	78.5*	63.1*	-5.4	54.9
Cc1ccc(/C=C2/SC(=S)N(c3ccc(S(=O)(=O)Nc4nccs4)cc3)C2=O)cc1	29.9	2.1	21.8	66.9*	0.4	u
CC(C)NC(=O)Nc1ccc2c(c1)CC(=O)N([C@H](C)CO)C[C@H](C)[C@H](CN(C)C(=O)Nc1ccc3c(c1)OCO3)O2	12.8	-8.5	-21.6	x	1.5	x
COc1ccc(Cc2nnc(N/N=C/c3ccc(O)cc3)[nH]c2=O)cc1OC	32.5	x	59.5	60.5*	x	59.1
CC(C)c1ccc(-c2nc3ccccc3s2)cc1	100.1*	88.9*	87.9*	69.6*	x	92.1*
COc1ccc(-c2ccc3c(c2)[C@@H]2[C@@H](CCN2C(=O)C2CCCC2)[C@H](CO)N3C)cc1	-10.8	-1.3	75.5*	x	-0.1	x
C[C@@H]1CN([C@@H](C)CO)C(=O)c2cc(NC(=O)Nc3cccc4ccccc34)ccc2O[C@@H](C)CCCCO[C@H]1CN(C)CC1CC1	-1.4	-3.4	-2.0	x	7.5	x
COc1cccc(CN2[C@@H](CO)[C@H](c3ccccc3)C23CN(C(=O)C2CCOCC2)C3)c1	4.9	3.3	x	x	-6.7	x
Cn1cnnc1Sc1nc([N+](=O)[O-])nn1C	-8.6	-6.2	-1.8	-1.1	9.6	10.7
C[C@@H]1CCCCO[C@@H](CN(C)S(=O)(=O)c2ccccc2)[C@H](C)CN([C@@H](C)CO)C(=O)c2cc(N(C)C)ccc2O1	12.8	1.8	33.8	x	-3.3	x
CSc1cccc(NC(=O)c2cnn3ccccc23)c1	-71.5	-47.8	-84.3	-18.1	-6.2	-96.7

High-throughput results (PubChem BioAssay)
